# Many of the other results were omitted from the sample, so the strongest signals are more common in it than they were.
# B1: Sp8391B-bot-388-20-388 (Bacteroides ovatus) (protein)
# chain: GCQNNDENEQHYDNKLFISASNFTKEILFKAGDTNVETGLSVAIAKPEEHDIKVTMSPAPELLSTYKLAYYDETAVLLSEEHYSMPETSTTIKSGSIVSPELPIEFINTGELDIKTTYVLPVTIKSVEGIGVLQSAKTYYYVFRGASLINVVCNISRNRAYPDFKNDSKFNNLTENTMEILFKANSFPNTLNTLMGIESNYLLRIGDATIPNNQLQVATSVNNCTSADLQLESGKWYHVAVAFNKGNVKVYINGVEKLSGSTGKSSVSLGAKHTNEEDGSRCFWVGYSYKDDRYFDGVVSEVRIWNRALTAEEIQATNHFYTIEPESEGLIAYWKFDEGSGTVAKDYSVSGYDLTIEKEPKWESVSLPQ
# Columns and labels:
# Test in all cases: glycan array binding signal (z-score within array); higher = stronger binding
# Details in all cases: glycan notation: IUPAC condensed, linker removed
# [1] = biological target: Gal(b1-4)GlcNAc(b1-3)[GlcNAc(b1-6)]Gal(b1-4)GlcNAc
# Method in brief: (§1)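 Glycan array data came from 3228 arrays in the Consortium for Functional Glycomics database, and only arrays with an available protein sequence were kept. Glycan names were put into IUPAC-condensed notation, and columns mapping to the same glycan were averaged. The binding signal is a within-array Z-score, averaged across arrays of one protein sequence run at different concentrations or buffers and across linkers. A negative Z-score can be read as non-binding.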
# [2] = biological target: Gal(b1-4)GlcNAc(b1-6)Gal(b1-4)GlcNAc
# Method in brief: as §1
# Gal(b1-4)GlcNAc6P = biological target: Gal(b1-4)GlcNAc6P
# Method in brief: as §1
# GalNAc4S6S(b1-4)GlcNAc = biological target: GalNAc4S6S(b1-4)GlcNAc
# Method in brief: as §1
# [3] = biological target: Glc(a1-4)Glc(a1-4)Glc(a1-4)Glc
# Method in brief: as §1
# [4] = biological target: GlcNAc(b1-2)Man(a1-3)[GlcNAc(b1-4)][GlcNAc(b1-2)Man(a1-6)]Man(b1-4)GlcNAc(b1-4)GlcNAc
# Method in brief: as §1
# [5] = biological target: GlcNAc(b1-3)Gal(b1-4)GlcNAc(b1-3)Gal(b1-4)GlcNAc(b1-3)Gal(b1-4)GlcNAc(b1-2)Man(a1-3)[GlcNAc(b1-3)Gal(b1-4)GlcNAc(b1-3)Gal(b1-4)GlcNAc(b1-3)Gal(b1-4)GlcNAc(b1-2)Man(a1-6)]Man(b1-4)GlcNAc(b1-4)[Fuc(a1-6)]GlcNAc
# Method in brief: as §1
# GlcNAc(b1-3)Man = biological target: GlcNAc(b1-3)Man
# Method in brief: as §1
# [6] = biological target: GlcNAc(b1-4)GlcNAc(b1-4)GlcNAc
# Method in brief: as §1
# [7] = biological target: Kdn(a2-3)Gal(b1-4)[Fuc(a1-3)]GlcNAc
# Method in brief: as §1
# MurNAc(b1-4)GlcNAc = biological target: MurNAc(b1-4)GlcNAc
# Method in brief: as §1
# [8] = biological target: Neu5Ac(a2-3)Gal(b1-3)GlcNAc
# Method in brief: as §1
# [9] = biological target: Neu5Ac(a2-3)Gal(b1-3)GlcNAc(b1-2)Man(a1-3)[GlcNAc(b1-4)][Neu5Ac(a2-3)Gal(b1-3)GlcNAc(b1-2)Man(a1-6)]Man(b1-4)GlcNAc(b1-4)GlcNAc
# Method in brief: as §1
# [10] = biological target: Neu5Ac(a2-3)Gal(b1-4)GlcNAc(b1-2)Man(a1-3)[Neu5Ac(a2-3)Gal(b1-4)GlcNAc(b1-2)Man(a1-6)]Man(b1-4)GlcNAc(b1-4)GlcNAc
# Method in brief: as §1
# [11] = biological target: Neu5Ac(a2-3)Gal(b1-4)GlcNAc(b1-2)[Neu5Ac(a2-3)Gal(b1-4)GlcNAc(b1-6)]Man(a1-6)[Neu5Ac(a2-3)Gal(b1-4)GlcNAc(b1-2)Man(a1-3)]Man(b1-4)GlcNAc(b1-4)GlcNAc
# Method in brief: as §1
# [12] = biological target: Neu5Ac(a2-3)Gal(b1-4)GlcNAc(b1-3)GalNAc
# Method in brief: as §1
# [13] = biological target: Neu5Ac(a2-3)Gal6S(b1-4)GlcNAc
# Method in brief: as §1
# [14] = biological target: Neu5Ac(a2-3)[GalNAc(b1-4)]Gal(b1-4)Glc
# Method in brief: as §1
# [15] = biological target: Neu5Ac(a2-6)Gal(b1-3)GlcNAc(b1-3)[Gal(b1-4)GlcNAc(b1-6)]Gal(b1-4)Glc
# Method in brief: as §1
# [16] = biological target: Neu5Ac(a2-6)Gal(b1-4)GlcNAc
# Method in brief: as §1
# [17] = biological target: Neu5Ac(a2-6)Gal(b1-4)GlcNAc(b1-2)Man(a1-6)[Man(a1-3)]Man(b1-4)GlcNAc(b1-4)GlcNAc
# Method in brief: as §1
# [18] = biological target: Neu5Ac(a2-6)Gal(b1-4)GlcNAc(b1-2)[Neu5Ac(a2-6)Gal(b1-4)GlcNAc(b1-4)]Man(a1-3)[GlcNAc(b1-4)][Neu5Ac(a2-6)Gal(b1-4)GlcNAc(b1-2)[Neu5Ac(a2-6)Gal(b1-4)GlcNAc(b1-6)]Man(a1-6)]Man(b1-4)GlcNAc(b1-4)GlcNAc
# Method in brief: as §1
# [19] = biological target: Neu5Ac(a2-6)Gal(b1-4)GlcNAc(b1-6)[Gal(b1-3)]GalNAc
# Method in brief: as §1
# [20] = biological target: Neu5Ac(a2-6)GalNAc(b1-4)GlcNAc6S
# Method in brief: as §1
# [21] = biological target: Neu5Ac(a2-8)Neu5Ac(a2-3)[GalNAc(b1-4)]Gal(b1-4)Glc
# Method in brief: as §1
# [22] = biological target: Neu5Ac(a2-8)Neu5Ac(a2-8)Neu5Ac(a2-3)Gal(b1-4)Glc
# Method in brief: as §1
# [23] = biological target: Neu5Ac9Ac(a2-6)Gal(b1-4)GlcNAc
# Method in brief: as §1
# [24] = biological target: Neu5Gc(a2-8)Neu5Gc(a2-3)Gal(b1-4)GlcNAc(b1-3)Gal(b1-4)GlcNAc
# Method in brief: as §1
binder,measurement,setting,value
B1,glycan array binding signal (z-score),[1],0.193
same,glycan array binding signal (z-score),[2],0.486
same,glycan array binding signal (z-score),Gal(b1-4)GlcNAc6P,0.015
same,glycan array binding signal (z-score),GalNAc4S6S(b1-4)GlcNAc,-0.043
same,glycan array binding signal (z-score),[3],-0.549
same,glycan array binding signal (z-score),[4],-0.101
same,glycan array binding signal (z-score),[5],2.65
same,glycan array binding signal (z-score),GlcNAc(b1-3)Man,0.083
same,glycan array binding signal (z-score),[6],-0.077
same,glycan array binding signal (z-score),[7],1.91
same,glycan array binding signal (z-score),MurNAc(b1-4)GlcNAc,-0.265
same,glycan array binding signal (z-score),[8],-0.213
same,glycan array binding signal (z-score),[9],-0.652
same,glycan array binding signal (z-score),[10],-0.533
same,glycan array binding signal (z-score),[11],0.918
same,glycan array binding signal (z-score),[12],-0.435
same,glycan array binding signal (z-score),[13],-0.501
same,glycan array binding signal (z-score),[14],0.131
same,glycan array binding signal (z-score),[15],6.14
same,glycan array binding signal (z-score),[16],-0.355
same,glycan array binding signal (z-score),[17],0.075
same,glycan array binding signal (z-score),[18],2.53
same,glycan array binding signal (z-score),[19],-0.211
same,glycan array binding signal (z-score),[20],-0.019
same,glycan array binding signal (z-score),[21],0.19
same,glycan array binding signal (z-score),[22],0.117
same,glycan array binding signal (z-score),[23],-0.27
same,glycan array binding signal (z-score),[24],-1.02

# Reference: the supplement of paper PMC8728848
